Only a selection was taken, and hits are over-represented in it overall.
Tgondii IFNg = inhibitors of Toxoplasma gondii growth with IFN-gamma; Toxoplasma gondii growth in IFN-gamma-treated host cells; stronger effect = lower value; activity change, negative = inhibition, % (no concentration beside the values); 69,000 compounds, 3.8% hits; AID 1259416; in the data active means activity change below about -70%, passing the limit was not always enough;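 further: host cells are HeLa cells infected with Toxoplasma gondii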
Hits are given with their value; – = inactive.

SMILES | Tgondii IFNg
Cc1nc(C)c(C(=O)N2C[C@H](c3ccc(F)cc3)[C@@H]3[C@H]2CCCN3C)s1 | –
COc1ccc(-c2nc(C)c(-c3ccc(SCc4cccc(C(F)(F)F)c4)nn3)s2)cc1 | –
CCN(CC)c1ccc2ccc(C(=O)NCCCOC)cn12 | –
COc1ccc(NC(=O)N2CCN(Cc3nc(-c4ccc(C)cc4)oc3C)CC2)cc1OC | –
O=C1CCc2cc(NC(=O)C3CCC3)ccc2N1 | –
Cc1noc(C)c1C(=O)N(C)C[C@H]1OCc2ccccc2-c2ccccc2C(=O)N([C@H](C)CO)C[C@H]1C | –
NS(=O)(=O)c1ccc(NC(=O)Nc2ccc(F)cc2)cc1 | –
COc1ccc(-c2nc(CN(c3ccc(OC)cc3)S(=O)(=O)c3ccccc3C)c(C)o2)cc1 | –
Cc1ccc(NC(=O)c2ccnn2-c2ccc3ccc(-c4cccnc4)cn23)cn1 | –
COc1ccc(C(C)NC(=O)c2c3c(nn2C)CCCC3)cc1F (stereo not given) | -77.4
OC(COCc1ccccc1)CN1CCNCC1 (stereo not given) | –
CC(C)CN1C(=O)CCc2cc(NC(=O)c3cc(F)ccc3Cl)ccc21 | –
CO[C@@H]1CN(C)C(=O)c2cc(NS(=O)(=O)c3ccc(Cl)cc3)ccc2OC[C@H](C)N(C(=O)NC(C)C)C[C@@H]1C | –
CCOC(=O)C1CCN(C(=O)c2ccc(-c3csc(C4CC4)n3)cc2)CC1 | –
CCN(CC)S(=O)(=O)c1ccc2oc3ccc(S(=O)(=O)N(CC)CC)cc3c2c1 | –
CO[C@H](CN(C)C(=O)C1CCOCC1)[C@@H](C)CN([C@@H](C)CO)S(=O)(=O)c1ccccc1 | –
COc1ccc(CNC(=O)Cn2ncc3c(N4CCCCC4)ncnc32)c(OC)c1 | –
CN(C)c1ccc(NC(=O)c2cccs2)cc1 | –
O=C(Nc1cnc2n1CCCC2)c1nnc2n1CCCC2 | –
C=CC[C@@H]1CC=C[C@@H](C)N1C(=O)CCn1c(C)cc(C)nc1=O | –
CCCCS(=O)(=O)N1CCCC2(C1)Nc1cccnc1NC2=NCc1ccccc1 (stereo not given) | –
O=C(c1ccco1)N1CCc2ncnc(NC3CC3)c2CC1 | -86
COc1ccccc1-c1nc(Cc2noc(-c3ccccn3)n2)c(C)o1 | –
CC(Cc1cnccn1)NC(=O)c1cn(C/C=C/c2ccccc2)nn1 (stereo not given) | –
O=C(Nc1ccccc1)Nc1ccc(Cl)cc1SCc1ccccc1 | -77.1
SMILES | Tgondii IFNg
CCc1c(C(=O)N2CCC3(CC2)CN(C)CCN3C)[nH]c2ccccc12 | –
CSc1nc(N)nc(C23CC4CC(CC(C4)C2)C3)n1 | –
CN1CC(=O)N2CCN(C(=O)NC34CC5CC(CC(C5)C3)C4)CC2C1=O (stereo not given) | –
C#CC1(O)CCC2C3CCC4=Cc5oncc5CC4(C)C3CCC21C (stereo not given) | -86
CCOc1cc2ncc(C#N)c(Nc3ccc(OCc4ccccn4)c(Cl)c3)c2cc1NC(=O)/C=C/CN(C)C | -81
CCC(=O)N1CCc2cc(C(O)CN3CCCC(O)(c4ccccc4OC)C3)ccc21 (stereo not given) | –
Cc1ccc(-c2nc(Cn3nnc(C(=O)NCCCc4ccccc4)c3C)c(C)o2)cc1 | –
CCN(CC)C(=O)c1cnc(N(C)C)nc1-c1ccc(CNC(=O)CCOC)cc1 | –
Cc1[nH]nc(CCC(=O)NCC2=CCCCC2)c1C | –
C[C@@H](Cn1c(C(F)(F)F)cc2cccnc21)NC(=O)c1ccccc1 | –
CCOc1cc(C(F)(F)F)c(C(=O)N(CC)c2ccc(Cl)cc2)cn1 | –
C[C@@H]1CN([C@@H](C)CO)C(=O)c2cccc(NC(=O)c3nc4ccccc4s3)c2O[C@H]1CN(C)C(=O)Nc1ccc2c(c1)OCO2 | –
COc1ccc(-c2nc(NC(=O)CC3SC4=NCCN4C3=O)sc2C)cc1 (stereo not given) | –
COc1cccc(-c2ccc(C3[C@H]4CNC[C@@H]3N4Cc3nccs3)cc2)c1 (stereo not given in full) | –
c1ccc(CN2CCC(NCc3cc(-c4ccco4)on3)CC2)nc1 | –
Nc1nc(-c2ccc(-c3cccc4c3CCNC4)cc2)cs1 | –
Cc1noc(C)c1CCNc1ncc2c(n1)c1ccc(Cl)cc1n1ccnc21 | -73
COC(=O)c1cnc(Sc2ccc(Cl)cc2)nc1C(F)(F)F | -101
CC(C)c1ccc(NS(=O)(=O)c2cc3c4c(c2)CCN4C(=O)CC3)cc1 | -76.5
COc1ccc(Cl)cc1NC(=O)Cn1ncc2c(N3CCCC3)ncnc21 | -81.0
Cc1ccccc1CN1C[C@@H]2c3nc(N4CCCC(C)C4)ncc3CS(=O)(=O)[C@H]2C1 (stereo not given in full) | -86
OC(CNCc1ccccc1)Cn1c2ccc(Cl)cc2c2cc(Cl)ccc21 (stereo not given) | -90.9
O=C(NCc1ccc(F)cc1)C1CCN(c2ncccn2)CC1 | –
Cc1nnsc1-c1nc(-c2ccc(Cl)s2)cs1 | -84.9
CCCCC(CC)CNC(=O)CCCCCN1C(=O)c2ccccc2C1=O (stereo not given) | –
SMILES | Tgondii IFNg
Cn1cc(CCC(=O)N2CCC(c3n[nH]c(=O)n3-c3ccccc3)CC2)cn1 | –
C=CC(=O)Nc1cccc(Nc2nc(Nc3ccc(NC4CN(CCF)C4)cc3OC)ncc2C(F)(F)F)c1 | –
COc1ccc(S(=O)(=O)NCCc2sc(-c3ccc(Cl)cc3)nc2C)cc1 | –
Cc1cc2nc(CCNC(=O)CN3C(=O)NC(C)(c4ccccc4)C3=O)[nH]c2cc1C (stereo not given) | –
COc1ccc(CNC(=O)c2nnn(Cc3nc(-c4ccc(C)cc4)oc3C)c2C)cc1OC | -87
CC(=O)Nc1ccc(Cl)c(C(=O)N2CCC(Oc3cccc(C)c3)CC2)c1 | –
CO[C@H](CN(C)C(=O)Nc1ccc(Cl)cc1)[C@H](C)CN(Cc1ccccc1Cl)[C@H](C)CO | –
Cc1ccc(NC(=O)Cn2ncc3c(N4CCN(c5ccccc5)CC4)ncnc32)c(Cl)c1 | –
COc1ccccc1-c1cc(NC(=O)c2nnn(-c3ccc(Cl)cc3)c2C)n(C)n1 | -78
CN(CCCc1cnn(C)c1)C(=O)c1cccc(CC2CCNCC2)c1 | –
Cc1c(Cl)cccc1NC(=O)Cn1c(=O)cc(C(=O)N2CCCC2)c2ccccc21 | –
c1csc(-c2nc(N3CCCCC3)no2)c1 | –
C[C@]12CC[C@H](O)CC1=CCC1C2CC[C@]2(C)C(n3cnc4ccccc43)=CCC12 (stereo not given in full) | –
CC(C)(C)N1CC(C(=O)NCc2cccc(N3CCCCC3)c2)CC1=O (stereo not given) | –
O=C(Nc1ccc(Cl)cc1)c1nc2nc(-c3cccs3)cc(C(F)(F)F)n2n1 | –
CO[C@H]1CC[C@@H]2CCN(C)C(=O)[C@@H](C)N(C)C(=O)c3cccc(C#N)c3OC[C@@H]1O2 | –
Cc1ccc(S(=O)(=O)N2CCC3(CCCN(CC4CCOCC4)C3)C2)cc1 (stereo not given) | –
O=C1N(Cc2ccccc2)C(=O)C2(CCN(Cc3c[nH]c4ccccc34)CC2)N1CCc1ccccc1 | -77.1
CCN(CC)c1ncnc2c1cnn2CC(=O)Nc1cc(C)ccc1OC | –
O=C1N(Cc2cccnc2)C(=O)C2(CCN(Cc3cc4ccccc4o3)CC2)N1CCc1ccccc1 | -86
Cc1cccc(-c2nnc(-c3nc(NCCc4c(C)noc4C)c4ccccc4n3)o2)c1 | –
COc1cc(CN2CC3(CCN(C(=O)Nc4c(C)noc4C)CC3)c3c(n(C)c4cc(OC)ccc34)[C@H]2CO)cc(OC)c1 | –
COc1cc(OC)c2cc(C(=O)NCCN3C(=O)CSC3=O)n(C)c2c1 | –

Screens (PubChem)
